Source: the supplement of paper PMC8975748
Where a name gives a salt, the structure may show the parent alone. ± gives the standard deviation of the averaged measurements.

How the values were obtained:
[1] = system: Saccharomyces cerevisiae BY4741 SeMeCo community; assay: mean cell size (pixel area) (pixels); higher = larger cells; conditions: 10 µM; 24 h; SM minimal medium
In short: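 A fluorescent Saccharomyces cerevisiae BY4741 community carrying four plasmids was used, with each plasmid complementing one auxotrophy and bearing a fluorescent marker. An overnight preculture at OD600 = 1.0 was diluted to OD600 = 0.3, and 70 µl went into 384-well plates acoustically predosed with drug (final 10 µM) in SM medium for 24 h. After paraformaldehyde fixation, cells were imaged by automated confocal microscopy and analysed in Harmony, giving the mean cell pixel area per well. Each value is the average of 3 replicates. Same SeMeCo high-content imaging drug screen: Selleck FDA-approved drugs at 10 µM, 24 h in SM medium, 384-well plates, 3 replicates.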

[2] = system: Saccharomyces cerevisiae BY4741 SeMeCo community; assay: z-score of prototroph abundance vs DMSO median; higher = larger share of this subpopulation than in DMSO controls; conditions: 10 µM; 24 h; SM minimal medium; subpopulation (auxotrophy): Prototroph
In short: (§1)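 Subpopulation abundance was reported as a z-score against the median of vehicle wells. The Saccharomyces cerevisiae BY4741 community, carrying four plasmids that each restored one auxotrophy and encoded a distinct fluorescent protein, was grown 24 h in minimal SM medium in 384-well plates holding library drugs at 10 µM final. Cells were paraformaldehyde-fixed and imaged by automated confocal microscopy, with single-auxotroph fluorescent strains used for thresholds and autofluorescence correction.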

[3] = system: Saccharomyces cerevisiae BY4741 SeMeCo community; assay: z-score of subpopulation abundance vs DMSO median, subpopulation auxotrophic for M; higher = larger share of this subpopulation than in DMSO controls; conditions: 10 µM; 24 h; SM minimal medium; subpopulation (auxotrophy): M
In short: as §1

[4] = system: Saccharomyces cerevisiae BY4741 SeMeCo community; assay: z-score of subpopulation abundance vs DMSO median, subpopulation auxotrophic for L; higher = larger share of this subpopulation than in DMSO controls; conditions: 10 µM; 24 h; SM minimal medium; subpopulation (auxotrophy): L
In short: as §1

[5] = system: Saccharomyces cerevisiae BY4741 SeMeCo community; assay: z-score of subpopulation abundance vs DMSO median, subpopulation auxotrophic for U; higher = larger share of this subpopulation than in DMSO controls; conditions: 10 µM; 24 h; SM minimal medium; subpopulation (auxotrophy): U
In short: as §1

[6] = system: Saccharomyces cerevisiae BY4741 SeMeCo community; assay: z-score of subpopulation abundance vs DMSO median, subpopulation auxotrophic for H; higher = larger share of this subpopulation than in DMSO controls; conditions: 10 µM; 24 h; SM minimal medium; subpopulation (auxotrophy): H
In short: as §1

[7] = system: Saccharomyces cerevisiae BY4741 SeMeCo community; assay: z-score of subpopulation abundance vs DMSO median, subpopulation auxotrophic for LU; higher = larger share of this subpopulation than in DMSO controls; conditions: 10 µM; 24 h; SM minimal medium; subpopulation (auxotrophy): LU
In short: as §1

[8] = system: Saccharomyces cerevisiae BY4741 SeMeCo community; assay: z-score of subpopulation abundance vs DMSO median, subpopulation auxotrophic for LM; higher = larger share of this subpopulation than in DMSO controls; conditions: 10 µM; 24 h; SM minimal medium; subpopulation (auxotrophy): LM
In short: as §1

[9] = system: Saccharomyces cerevisiae BY4741 SeMeCo community; assay: z-score of subpopulation abundance vs DMSO median, subpopulation auxotrophic for HU; higher = larger share of this subpopulation than in DMSO controls; conditions: 10 µM; 24 h; SM minimal medium; subpopulation (auxotrophy): HU
In short: as §1

[10] = system: Saccharomyces cerevisiae BY4741 SeMeCo community; assay: z-score of subpopulation abundance vs DMSO median, subpopulation auxotrophic for UM; higher = larger share of this subpopulation than in DMSO controls; conditions: 10 µM; 24 h; SM minimal medium; subpopulation (auxotrophy): UM
In short: as §1

[11] = system: Saccharomyces cerevisiae BY4741 SeMeCo community; assay: z-score of subpopulation abundance vs DMSO median, subpopulation auxotrophic for HL; higher = larger share of this subpopulation than in DMSO controls; conditions: 10 µM; 24 h; SM minimal medium; subpopulation (auxotrophy): HL
In short: as §1

[12] = system: Saccharomyces cerevisiae BY4741 SeMeCo community; assay: z-score of subpopulation abundance vs DMSO median, subpopulation auxotrophic for HLU; higher = larger share of this subpopulation than in DMSO controls; conditions: 10 µM; 24 h; SM minimal medium; subpopulation (auxotrophy): HLU
In short: as §1

[13] = system: Saccharomyces cerevisiae BY4741 SeMeCo community; assay: z-score of subpopulation abundance vs DMSO median, subpopulation auxotrophic for HLM; higher = larger share of this subpopulation than in DMSO controls; conditions: 10 µM; 24 h; SM minimal medium; subpopulation (auxotrophy): HLM
In short: as §1

[14] = system: Saccharomyces cerevisiae BY4741 SeMeCo community; assay: z-score of subpopulation abundance vs DMSO median, subpopulation auxotrophic for HUM; higher = larger share of this subpopulation than in DMSO controls; conditions: 10 µM; 24 h; SM minimal medium; subpopulation (auxotrophy): HUM
In short: as §1

[15] = system: Saccharomyces cerevisiae BY4741 SeMeCo community; assay: z-score of subpopulation abundance vs DMSO median, subpopulation auxotrophic for LUM; higher = larger share of this subpopulation than in DMSO controls; conditions: 10 µM; 24 h; SM minimal medium; subpopulation (auxotrophy): LUM
In short: as §1

[16] = system: Saccharomyces cerevisiae BY4741 SeMeCo community; assay: z-score of subpopulation abundance vs DMSO median, subpopulation auxotrophic for HLUM; higher = larger share of this subpopulation than in DMSO controls; conditions: 10 µM; 24 h; SM minimal medium; subpopulation (auxotrophy): HLUM
In short: as §1

[17] = system: Saccharomyces cerevisiae BY4741 SeMeCo community; assay: z-score of subpopulation abundance vs DMSO median, subpopulation auxotrophic for HM; higher = larger share of this subpopulation than in DMSO controls; conditions: 10 µM; 24 h; SM minimal medium; subpopulation (auxotrophy): HM
In short: as §1

Row | SMILES | mean cell size [1] | z-score of prototroph abundance [2] | z-score of subpopulation abundance [3] | z-score of subpopulation abundance [4] | z-score of subpopulation abundance [5] | z-score of subpopulation abundance [6] | z-score of subpopulation abundance [7] | z-score of subpopulation abundance [8] | z-score of subpopulation abundance [9] | z-score of subpopulation abundance [10] | z-score of subpopulation abundance [11] | z-score of subpopulation abundance [12] | z-score of subpopulation abundance [13] | z-score of subpopulation abundance [14] | z-score of subpopulation abundance [15] | z-score of subpopulation abundance [16] | z-score of subpopulation abundance [17]
1 | CCOC(=O)c1ccc(O)cc1 [Ethylparaben] | 12.5 ± 0.25 | -1.38 | -0.6 | -0.33 | 1.83 | -0.25 | 0.65 | -0.67 | 1.78 | 1.66 | -0.54 | -0.25 | 0.26 | 0.44 | 0.63 | 1.8 | –
2 | COc1ccc(Cc2cnc(N)nc2N)cc1OC [Diaveridine] | 12.35 ± 0.055 | 0.22 | 0.6 | -0.53 | -0.37 | -0.11 | -0.41 | -0.01 | -0.25 | -0.39 | -0.33 | 0.14 | -0.26 | 0.18 | -0.41 | 0.06 | –
3 | CC(C)n1c(/C=C/C(O)CC(O)CC(=O)O)c(-c2ccc(F)cc2)c2ccccc21 (stereo not drawn) [Fluvastatin Sodium] | 12.1 ± 0.16 | -11 | 6.6 | -1.3 | 0.84 | 6.45 | 1.08 | -0.26 | 7.53 | 8.31 | 7.24 | 4.2 | 21.3 | 12.8 | 4.75 | – | 17.4
4 | O=C(O)CCc1nc(-c2ccccc2)c(-c2ccccc2)o1 [Oxaprozin] | 13 ± 0.46 | 2.48 | -1.37 | -0.53 | -1.97 | -0.36 | -2.1 | -1 | -1.46 | -3.67 | -0.56 | -0.7 | -0.64 | -1.67 | -1.68 | -0.44 | –
5 | O=C(c1ccc(OCCN2CCCCC2)cc1)c1c(-c2ccc(O)cc2)sc2cc(O)ccc12 [Raloxifene HCl] | 12.2 ± 0.27 | 0.44 | 0.58 | 1.28 | -1.87 | 0.59 | -1.4 | 1.33 | -1.43 | -0.85 | 0.66 | -0.29 | -0.47 | 0.06 | -0.24 | -0.56 | –
6 | CCCCCCCCOc1ccccc1C(=O)Nc1ccc(C(=O)OCC[N+](C)(CC)CC)cc1 [Otilonium Bromide] | 12.27 ± 0.099 | -2.44 | -2.04 | -3.08 | 0.58 | 4.58 | 0.74 | -2.38 | 3.65 | -0.66 | – | 3.81 | 9.05 | 2.02 | 2.14 | – | 5.47
7 | C[N+](C)(C)CCOC(=O)CCC(=O)OCC[N+](C)(C)C [Succinylcholine Chloride Dihydrate] | 12 ± 0.24 | 0.17 | 1.02 | -0.65 | 0.38 | -0.95 | -1.48 | 0.01 | -0.93 | 0.5 | -0.8 | -0.97 | -0.3 | -0.03 | -0.49 | – | 0.1
8 | Cc1cc(O)c(C(=O)N[C@@H](C(=O)N[C@@H]2C(=O)N3C(C(=O)O)=C(CSc4nnnn4C)CS[C@H]23)c2ccc(O)cc2)cn1 [Cefpiramide sodium] | 12.3 ± 0.13 | – | 0.99 | -0.92 | 0.61 | -0.05 | -0.12 | -0.42 | 0.5 | 0.29 | 0.18 | 0.16 | -0.6 | -0.35 | -0.42 | – | 0.57
9 | C[C@]1(Cn2ccnn2)[C@H](C(=O)O)N2C(=O)C[C@H]2S1(=O)=O [Tazobactam] | 12.4 ± 0.26 | -0.17 | -0.32 | -0.56 | 0.75 | -1.1 | 0.66 | -0.39 | 0.31 | 0.66 | -0.38 | 0.12 | -0.56 | -0.01 | – | 0.69 | –
10 | O=C(CCCN1CC=C(n2c(=O)[nH]c3ccccc32)CC1)c1ccc(F)cc1 [Droperidol] | 12.61 ± 0.072 | -0.55 | 0.67 | 0.41 | 0.1 | – | 1.58 | 0.69 | -0.11 | 0.62 | 0.21 | -0.09 | 0.63 | -0.23 | – | 0.59 | –
11 | CCN1CCCC1CNC(=O)c1cc(S(N)(=O)=O)ccc1OC (stereo not drawn) [Sulpiride] | 12.54 ± 0.037 | – | 0.12 | 0.31 | -0.56 | -0.37 | -0.37 | -0.86 | -0.14 | -0.33 | -0.63 | -1.3 | 0.14 | -0.68 | – | – | -0.46
12 | C[C@@H]1[C@H](O)[C@@H](C)/C=C/C=C/C=C/C=C/C=C/C=C/C=C/[C@H](O[C@@H]2O[C@H](C)[C@@H](O)[C@H](N)[C@@H]2O)C[C@@H]2O[C@](O)(C[C@@H](O)C[C@@H](O)[C@H](O)CC[C@@H](O)C[C@@H](O)CC(=O)O[C@H]1C)C[C@H](O)[C@H]2C(=O)O [Amphotericin B] | 9.69 ± 0.22 | – | -8.72 | -2.03 | -0.38 | -5.04 | 24.4 | -0.85 | 10.5 | 29.4 | – | 31.3 | 12.6 | 75.7 | 29.1 | 163 | –
13 | CCc1cccc2c3c([nH]c12)C(CC)(CC(=O)O)OCC3 (stereo not drawn) [Etodolac] | 12.5 ± 0.19 | 1.07 | -0.55 | -0.55 | 0.62 | -0.66 | 0.31 | 0.26 | -0.8 | -0.43 | -0.44 | -0.48 | -0.82 | -0.52 | -0.9 | – | -0.61
14 | Cc1ccccc1OCC(O)CO (stereo not drawn) [Mephenesin] | 12.23 ± 0.086 | – | 0 | 0.09 | -0.22 | -0.65 | -0.42 | 0.02 | -0.86 | -0.82 | -0.53 | -0.38 | -0.4 | -0.77 | -0.39 | -0.28 | –
15 | CC[C@H](C)C(=O)O[C@H]1CCC=C2C=C[C@H](C)[C@H](CC[C@@H]3C[C@@H](O)CC(=O)O3)[C@H]21 [Mevastatin] | 11.6 ± 0.14 | 0.08 | -0.77 | -0.41 | 0.22 | – | 0.06 | -0.31 | 0.2 | – | 0.72 | 0.15 | -0.6 | -0.29 | -0.11 | -0.71 | –
